# The list is not random: actives were taken first. Their share in the collection is about 4.1%.
# DAX1 inh-1: DAX1 (NR0B1) inhibitors, primary screen, cell-based, HEK293, Gal4-DAX1, luciferase luminescence; HEK293 Gal4-DAX1 luciferase reporter; AID 504766, 2011; 340,000 tested, 0.99% active; inhibition, % at 6.75 µM;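 active = inhibition above the mean over all tested compounds plus 3 SD, cut at about 4.2% in these data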;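 also: inhibition shows as a rise in luminescence from relieved DAX1 repression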
# Target sequence (P51843 207-470 limits assumed): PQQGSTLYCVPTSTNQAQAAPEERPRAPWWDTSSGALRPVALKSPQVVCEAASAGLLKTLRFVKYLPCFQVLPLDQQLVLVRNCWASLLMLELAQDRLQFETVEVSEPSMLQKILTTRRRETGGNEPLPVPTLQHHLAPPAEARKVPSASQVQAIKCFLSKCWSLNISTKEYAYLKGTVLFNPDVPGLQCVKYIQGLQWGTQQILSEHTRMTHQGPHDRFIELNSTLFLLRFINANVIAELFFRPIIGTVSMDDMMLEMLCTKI
# DAX1 inh-2: DAX1 (NR0B1) inhibitors on StAR promoter, primary screen, cell-based, luminescence, SF-1 (NR5A1), full-length DAX-1; 370,000 tested, 1.1% active; inhibition, % at 6.8 µM; HEK293T StAR-luciferase reporter, SF-1/DAX-1 repression relief;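 active = inhibition above the mean over all tested compounds plus 3 SD, cut at about 3.6% in these data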;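 also: higher inhibition means more luminescence from relief of DAX-1 repression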
# ssDAF-12 act: S. stercoralis DAF-12 nuclear receptor activators, primary screen, cell-based, luminescence, HEK293, GRIP1 co-expression, lit1-tk-luc; Nuclear hormone receptor DAF-12 (Strongyloides stercoralis); HEK293 ssDAF-12/GRIP1 lit1-tk-luc reporter; % of 3 µM dafachronic acid response; activation, % at 6.8 µM; 370,000 tested, 1% active; AID 652126, 2013;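 active = activation above the mean over all tested compounds plus 3 SD, cut at about 0.9% in these data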
# hcDAF-12 act: H. contortus DAF-12 nuclear receptor activators, primary screen, cell-based, luminescence, HEK293, lit1-tk-luc reporter. activation, % at 6.8 µM. HEK293 hcDAF-12 lit1-tk-luc reporter; 0% DMSO, 100% Δ7-dafachronic acid. AID 652067, 2013. 370,000 tested, 1.4% active;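 active = activation above the mean of all tested compounds plus 3 SD, cut at about 5.5% in these data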
# hgDAF12 agonist: H. glycines DAF-12 receptor agonists, primary screen, cell-based, luminescence, HEK293, GAL4 fusion, UAS-luciferase; Nuclear hormone receptor DAF-12 (Heterodera glycines), GAL4 fusion; HEK293 GAL4-hgDAF12 UAS-luciferase reporter, agonist luminescence; normalized to butyrate control; activation, % at 6.8 µM; 370,000 tested, 1.8% active;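 active = activation above a cutoff set at the mean of all screened compounds plus 3 SD, cut at about 10% in these data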
# Numbers stand for hits; i = inactive; nt = no result given.
SMILES,DAX1 inh-1,DAX1 inh-2,ssDAF-12 act,hcDAF-12 act,hgDAF12 agonist
Cc1cc2c(cc1C)-n1nnnc1C(N1CCCNCC1)C(=O)N2 (configuration not stated),nt,i,i,i,i
COc1ccc(CNc2ccc3c(c2)ncn3-c2ccccc2OC)cc1,i,i,i,i,i
COC(=O)CN1C(=O)N(c2ccccc2)C(N(O)C(=O)Nc2ccccc2)C1(C)C (configuration not stated),4.6,i,i,i,i
CCn1ccnc1CN(C)C(=O)c1cc(COc2ccc(OC)c3ccccc23)on1,i,i,i,i,i
COc1ccc(NC(=O)O/N=C/c2ccc(Br)cc2)cc1,i,i,i,i,i
C#CCN1C(=O)S/C(=C/C=C/c2ccc(N(C)C)cc2)C1=O,i,i,i,i,13
CC(C)CC(=O)Nc1ccc([N+](=O)[O-])cc1Cl,4.3,i,i,i,i
O=C(N/C(=C/C=C/c1ccccc1)C(=O)N1CCOCC1)c1ccccc1Cl,i,i,i,6.0,i
Cc1ccc(NC(=O)CSc2nnc(-c3cccnc3)o2)c(C)c1,4.4,i,i,i,i
CN(CCc1ccccc1)C(=O)c1ccc2c(c1)ncn2C1CCCCC1,nt,i,i,i,i
O=C(COc1ccccc1Cl)c1ccc2c(c1)CCCC2,i,i,i,i,12.1
CC(C)N1CCCCC(NC(=O)c2ccc(F)c(F)c2)C1=O (configuration not stated),nt,i,i,i,i
Cc1ccc(Nc2c(F)cccc2Cl)c(CC(=O)O)c1,nt,i,i,i,i
CCOC(=O)C1=C(C)NC(C)=C(C(=O)OCC)C1/C=C/c1ccccc1OC,6.4,i,i,i,i
CC1CCN(c2c(NCc3ccc(C(=O)N4c5ccccc5CC4C)cc3)c(=O)c2=O)CC1 (configuration not stated),i,i,1.1,i,i
O=C(NC(c1ccccc1)c1ccccc1)C1CCCC1,i,i,1.4,i,i
CC(=O)Oc1cccc(C(=O)Nc2ccc(NC(=O)c3cccs3)cc2)c1,i,4.5,i,i,i
CCOC(=O)[C@@]12CCCC3=C1N(CCC3)C(=O)[C@H]2CC(=O)NCCCOC,nt,i,i,i,i
CC(COc1ccc(CC#N)cc1)CN1CCC(C(O)(c2ccccc2)c2ccccc2)CC1 (configuration not stated),nt,i,i,i,i
Cc1cc(OCC(=O)NC(C)C)ccc1Cl,i,i,i,i,i
O=C(Nc1ccc(Oc2ccccc2)nc1)C1CCCCN1Cc1cccc(O)c1 (configuration not stated),i,i,i,i,i
Cn1c(=O)c(-c2ccccc2N)nc2ccccc21,i,i,i,6.3,i
Cc1nnc(SCC(=O)NNC(=O)c2ccc(F)cc2)n1Cc1ccccc1,4.5,i,1.4,i,i
O=C([C@@H]1C[C@H]1c1ccccc1)N1CC[C@H]2[C@H](CCCN2Cc2ccccc2)C1,nt,i,i,i,i
O[C@H]1C[C@H](c2ccccc2)N(Cc2cccs2)C[C@@H]1n1cc(-c2ccc(F)cc2)nn1,i,i,i,i,i
O=C(NCCc1ccccc1)c1ccccc1NC(=O)C1CCCO1 (configuration not stated),i,4.3,i,5.6,11
COC(=O)C1C/C(=N\NS(=O)(=O)c2ccc(C)cc2)c2ccccc2C1 (configuration not stated),i,i,i,i,i
Cc1ccc(Cl)cc1N1CCN(C(=O)C2CCC(=O)N(C3CCCCCC3)C2)CC1 (configuration not stated),i,i,i,i,i
NC(=O)C(=O)N/N=C1\CCc2ccccc21,i,i,i,6.0,i
CCCCCn1nc(C)c(/C=N/NC(=O)c2ccoc2C)c1C,i,3.6,i,i,13

# High-throughput results as filed in PubChem.
